Source: PubChem BioAssay (National Center for Advancing Translational Sciences (NCATS))
Sampled rows, rich in hits. Any-hit rate of the full collection: about 6.2%.
Marburg entry inh: qHTS for inhibitors of binding or entry into cells for Marburg Virus | Marburg virus pseudotyped entry inhibition, cell reporter | Potency, µM (titrated, usually from 37.8 µM), for inactives: top-dose activity change, negative = inhibition, usual class: inhibitors | 300,000 tested, 1.8% active; calls by dose curve; tested in HEK293 cells; further: potency means the concentration at half of the fitted maximal effect
HCMV antiviral: qHTS Assay for inhibitors of the human cytomegalovirus (HCMV); HFF cells, HCMV-luciferase reporter, 72 h; stronger effect = lower value; activity change, negative = inhibition, % at 57.5 µM; 410,000 tested, 4.5% active; in the data active means activity change below about -60%; inconclusive means no clear call, values can overlap the other calls; inactive means above about -39%
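Two-dose cell screen: HFF monolayers treated with compounds and infected with luciferase-expressing HCMV at 1 PFU/cell, 72 h at 37C, then lysed for luciferase measurement.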
LASV entry inh: qHTS for Inhibitors of binding or entry into cells for Lassa Virus | AID 540256, 2011 | 300,000 tested, 1.2% active | Lassa virus pseudotype entry inhibition, cell reporter | Potency, µM (doses to about 37.9 µM), without a hit: top-dose activity change, negative = inhibition, actives largely listed as inhibitors; calls by dose curve; tested in HEK293 cells; further: potency means the concentration at half of the fitted maximal effect; nearly all actives have a fitted effect of over 50% in size
FMDV antiviral: High Throughput Screening for Foot and Mouth Disease Virus Antivirals; FMDV antiviral cell-based qHTS; Potency, µM (titrated, usually from 57.9 µM), without a hit: top-dose activity change, negative = inhibition, hits mostly inhibitors; 410,000 tested, 1.2% active; calls by dose curve; tested in HEK293T cells; further: read-out not given here; potency means the concentration at half of the fitted maximal effect; nearly all actives have a fitted effect of over 45% in size
* = called active by the depositor; ? = inconclusive; nt = no result given; ! = not confirmed by another sample; [ ] = remark or other dose. On the % scale 0 is the no-effect control and ±100 the full control effect.

SMILES	Marburg entry inh	HCMV antiviral	LASV entry inh	FMDV antiviral
Cc1sc2ncnc(NCCc3ccc(S(N)(=O)=O)cc3)c2c1C	?	-76.4*	?	11.2µM*
Cc1ccc(C(=O)NCCN2CCN(C(=O)c3ccc(C)c(C)c3)CC2)cc1C	-10.6%[46.1 µM]	-1.4	-3.0%[46.1 µM]	-0.5%
O=C1NC[C@H](CCCCN2CCN(CCC3CCCCC3)C(=O)C2=O)N(CCc2ccccc2)C1=O	nt	-25.8	nt	-12.6%
CC(=O)c1ccc2c(c1)OCO2	12.0%	19.1	-0.6%	-21.1%
CCCCOc1ccccc1C1CC(=O)Nc2cc(C)c(C)cc21 (configuration not stated)	nt	-27.4	-16.5%[46.1 µM]	?
CC(C)(C)c1cnnn1-c1ccc(NC(=O)c2ccc3c(c2)OCO3)cc1	-2.2%	-4.6	8.7%	0.0%
Cc1ccc(C(=O)n2cnc3ccccc32)cc1C	13.1%[46.1 µM]	2.3	10.1%[46.1 µM]	28.0%
O=C(Cn1nnc(-c2ccc(Cl)cc2)n1)NCCC1=CCCCC1	?	?	7.8%	15.6%
O=C(NNC(=O)C(c1ccccc1)c1ccccc1)c1ccccn1	4.61µM*	-97.3*	?	?
CN1CCN(c2cc(-c3cc(O)c4ncccc4c3)ccn2)CC1	nt	-89.2*	nt	-26.8%
CCn1c2ccccc2c2cc(/C=N/NC(=O)c3ccncc3)ccc21	?	6.0	5.62µM*	-22.7%
O=C(N/N=C/c1ccccc1O)NC12CC3CC(CC(C3)C1)C2	?	-30.1	?	9.7%
Cc1ccccc1C(=O)NCC(=O)Nc1ccc(C)c(S(=O)(=O)N2CCCCCC2)c1	?	-12.4	?	35.5µM*
CNC(=O)CN(c1ccc(Oc2ccccc2)cc1)S(=O)(=O)c1ccc(C)cc1	-15.5%	-2.1	7.08µM*	-4.4%
COc1ccc(-c2nc(C)sc2CC(=O)O)cc1	?	-82.5*	-1.3%	-15.9%
CCOC(=O)[C@@H](C)N1[C@@H](C)[C@H](c2ccccc2)Oc2ccc(Cl)cc2S1(=O)=O	nt	-12.3	nt	nt
COc1ccccc1CNC(=O)CCS(=O)(=O)c1cccs1	1.8%	35.6	3.6%	52.3%
O=C(Nc1cccc(S(=O)(=O)N2CCOCC2)c1)c1cn(-c2ccccc2)nc1-c1ccccc1	?	-64.2*	?	26.0%
COc1ccccc1C(=O)Nc1ccc(N2CCN(Cc3ccccc3)CC2)cc1	?	-23.2	?	?
COc1ccc(C(C)=O)cc1Cc1c(O)[nH]c(=S)[nH]c1=O	nt	-23.7	nt	5.6%
COc1cc2ccccc2cc1C(=O)N(CCN(C)C)c1nc2ccc(C)cc2s1	4.47µM*	-7.7	?	-15.3%
NC(=O)c1cc(S(=O)(=O)NCc2ccc(Br)cc2)cs1	?	-0.6	-28.5%[46.1 µM]	5.7%
O=C1c2cccc3cccc(c23)C(=O)N1c1nccs1	?	-22.2	11.4%	-15.3%
CCC(C)NC(=O)C1CCC(=O)N(c2ccc3c(c2)OCO3)C1c1ccc(OC)cc1 (configuration not stated)	nt	-62.1*	nt	-15.7%
Cc1cccc(C)c1OCCn1nc(C(=O)O)c2ccccc2c1=O	10µM*	-26.7	6.31µM*	?
SMILES	Marburg entry inh	HCMV antiviral	LASV entry inh	FMDV antiviral
CC(C)(C)C1CCC(OCC(O)CN2CCN(Cc3ccccc3)CC2)CC1 (configuration not stated)	nt	0.1	nt	?
c1ccc(-c2cn3nc(-c4ccccc4)sc3n2)cc1	?	nt	?	10µM*
CC12CN3CC(C)(CN(C1)C3c1ccc([N+](=O)[O-])o1)C2=O (configuration not stated)	-22.6%	-36.6	-6.4%	-9.1%
COCCNc1nc(NCc2ccc(C)cc2C)c2sccc2n1	nt	-36.0	nt	?
O=C(NC(=S)Nc1ccccc1N1CCCCC1)c1ccco1	0.1%	-70.7*	-9.8%	22.4µM*
O=C(O)CCC(=O)Nc1ccc(N=Nc2ccccc2)cc1	1.4%[46.1 µM]	nt	-3.4%	57.6%
CSc1ccc(CN(C)C(=O)c2cc(=O)[nH]c3ccccc23)cc1	0.4%[46.1 µM]	-29.4	-13.7%	2.82µM*
C#CCN(C[C@@H]1[C@@H](OC(=O)NCC2CCCCC2)[C@@H](OC(=O)NCC2CCCCC2)Cn2c(=O)ccc(=O)n21)S(=O)(=O)c1ccc(C)cc1	nt	-102.2*	nt	10µM*
O=C(Nc1ccc(C(=O)N2CCCc3ccccc32)cc1)c1cccs1	11.2µM*	43.0	-27.1%[46.1 µM]	-5.2%
